Test results as given in paper PMC4336329 (PLoS ONE, 2015).
Hit rate of the full screen: of about 310,000 compounds, about 14,000 (4.5%) showed an effect of 50% or more. The effect is printed as a negative number. The full list was thinned out, with strong results kept by preference.

target: human ether-à-go-go-related gene (hERG) potassium channel (human, UniProt Q12809); assay: primary screen, population patch clamp on CHO cells stably expressing hERG; higher = less effect of the substance
Procedure: Briefly, Chinese hamster ovary (CHO) cells stably expressing the hERG channel were dislodged from tissue culture flasks and dispensed into PPC plates. […] During the recording, background leak currents were estimated by a 100 ms step to -80 mV from an initial holding potential of -70 mV and subtracted from the subsequent current measurement. The campaign was conducted in two phases using slight differences in recording protocol. In the first phase, the initial voltage pulse used a 100 ms step to -30 mV from a holding potential of -70 mV, a 2 s conditioning step to +25 mV, and a 2 s test step to -30 mV. During the second phase of the screen, the potential during the conditioning step was raised to +45 mV. In both phases of the campaign, a secondary voltage pulse was applied using the same parameters as the second phase initial pulse. The initial and secondary pulses were applied in the absence of compound, and upon application of 1 μM and 10 μM test concentrations. […]
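Also: peak tail current of the secondary pulse compared with the same well before compound.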

Chain of human ether-à-go-go-related gene (hERG) potassium channel (Q12809 whole entry, looked up): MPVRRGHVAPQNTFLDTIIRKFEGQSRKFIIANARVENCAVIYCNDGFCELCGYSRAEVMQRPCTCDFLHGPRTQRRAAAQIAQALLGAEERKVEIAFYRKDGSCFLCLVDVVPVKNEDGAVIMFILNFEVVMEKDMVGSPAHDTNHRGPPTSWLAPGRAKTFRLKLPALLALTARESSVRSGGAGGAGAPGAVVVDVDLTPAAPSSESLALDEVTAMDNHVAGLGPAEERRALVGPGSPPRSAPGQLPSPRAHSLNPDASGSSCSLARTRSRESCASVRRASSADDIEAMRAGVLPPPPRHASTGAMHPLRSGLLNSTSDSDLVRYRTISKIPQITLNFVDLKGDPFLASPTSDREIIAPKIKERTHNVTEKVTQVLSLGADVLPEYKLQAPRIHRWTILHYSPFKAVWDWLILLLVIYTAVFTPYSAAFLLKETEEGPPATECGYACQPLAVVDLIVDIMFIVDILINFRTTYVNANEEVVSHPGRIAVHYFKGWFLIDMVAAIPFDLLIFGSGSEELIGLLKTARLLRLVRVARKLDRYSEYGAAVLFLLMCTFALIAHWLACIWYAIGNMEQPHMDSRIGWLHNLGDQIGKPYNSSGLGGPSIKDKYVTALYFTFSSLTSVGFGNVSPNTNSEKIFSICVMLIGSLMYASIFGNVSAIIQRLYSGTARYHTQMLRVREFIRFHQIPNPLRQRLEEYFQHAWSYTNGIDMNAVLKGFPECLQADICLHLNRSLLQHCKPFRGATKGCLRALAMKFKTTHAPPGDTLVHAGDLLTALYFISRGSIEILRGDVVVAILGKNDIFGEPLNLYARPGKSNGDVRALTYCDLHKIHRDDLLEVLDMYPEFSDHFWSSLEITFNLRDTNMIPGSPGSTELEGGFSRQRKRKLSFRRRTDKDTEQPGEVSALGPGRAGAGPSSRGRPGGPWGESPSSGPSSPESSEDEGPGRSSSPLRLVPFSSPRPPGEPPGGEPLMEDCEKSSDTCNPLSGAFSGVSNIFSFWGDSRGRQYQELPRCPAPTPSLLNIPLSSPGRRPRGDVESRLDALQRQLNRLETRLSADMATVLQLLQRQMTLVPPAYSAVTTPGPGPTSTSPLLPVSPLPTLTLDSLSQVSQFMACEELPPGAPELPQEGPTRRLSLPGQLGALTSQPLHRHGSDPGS

Compared with `Oc1ccccc1-c1nc(NCCN2CCOCC2)c2ccccc2n1`, `Brc1ccc(-n2cc(-c3ccccc3)c3c(NN4CCOCC4)ncnc32)cc1` is higher in “hERG current change (%, negative = inhibition) at 10uM” value: -26.2% for the first, -15.7% for the second.

First: CCOC(=O)CSc1ccc(C(=O)Nc2ccc(Cl)cc2)cn1
Second: O=C(NCC1CCCO1)c1ccc(COc2ccc(Cl)cc2)cc1 (stereo not shown)
The “hERG current change (%, negative = inhibition) at 10uM” value of the first is higher: 21.8% for the first, -11.9% for the second.

Going from `CCOC(=O)c1c(C)[nH]c(C)c1S(=O)(=O)NCC(=O)Nc1ccccn1` to `CCOC(=O)c1sc(NC(=O)c2ccco2)nc1C`, the “hERG current change (%, negative = inhibition) at 10uM” value falls from 17.9% to 13.3%.

Compared with `COc1ccc(N)c2c1C(=O)c1ccccc1C2=O`, `COc1ccccc1OCc1ccc(C(=O)NC(C)(C)C)o1` is higher in “hERG current change (%, negative = inhibition) at 10uM” value: -10.4% for the first, 2.29% for the second.

Compared with `CC(OC(=O)COc1ccccc1Cc1ccccc1)C(=O)N(C)c1ccccc1` (stereo not shown), `CC(COc1ccccc1Cc1ccccc1)N1CCCCC1.O=P(O)(O)O` (stereo not shown) is lower in “hERG current change (%, negative = inhibition) at 10uM” value: -0.572% for the first, -70.1% for the second.

Compared with `CC(C(=O)Nc1ccc(OCc2ccccc2)cc1)N1CCCC1` (stereo not shown), `O=C(NCC1CCCO1)c1ccc(COc2ccccc2)cc1` (stereo not shown) is lower in “hERG current change (%, negative = inhibition) at 10uM” value: -21.6% for the first, -56.3% for the second.

Going from `CCOc1ccc2c(c1)N(C(=O)CN1C(=O)CCC1=O)C(C)(C)C=C2C` to `COc1ccc(-c2nn(-c3ccccc3)cc2/C=C2/SC(=S)N(CCCC(=O)O)C2=O)c(C)c1`, the “hERG current change (%, negative = inhibition) at 10uM” value rises from -22.8% to 26%.

Going from `COCCNC(=O)COc1ccc(Br)cc1Cl` to `O=C(COc1ccc(Br)cc1Cl)NC(=S)N1CCc2ccccc21`, the “hERG current change (%, negative = inhibition) at 10uM” value rises from 10.4% to 21.7%.

First: COCCNC(=O)C(c1ccc(F)cc1)N(C(=O)CCC(=O)Nc1nccs1)c1ccc(C)cc1 (stereo not shown)
Second: CN(c1ccc(OCC(=O)OCC(=O)Nc2ccc(Br)cc2)cc1)S(=O)(=O)c1cccs1
The “hERG current change (%, negative = inhibition) at 10uM” value of the first is lower: -14.1% for the first, -0.388% for the second.

Compared with `O=C(N/N=C/c1ccco1)c1ccccc1OCc1ccccc1Cl`, `O=C(N/N=C/c1ccc[nH]1)c1ccccc1OCc1ccccc1Cl` is higher in “hERG current change (%, negative = inhibition) at 10uM” value: -82.8% for the first, -25.5% for the second.

First: O=C(N/N=C/c1ccco1)c1ccccc1OCc1ccc(Br)cc1
Second: O=C(NCC1CCCO1)c1ccc(COc2ccc(Br)cc2)cc1 (stereo not shown)
The “hERG current change (%, negative = inhibition) at 10uM” value of the first is higher: -8.69% for the first, -13.7% for the second.

First: CC(=O)c1ccc(-c2ccc(C(=O)NC3CCCCCC3)o2)cc1
Second: CC(=O)c1ccc(-c2ccc(C(=O)NCC3CCCO3)o2)cc1 (stereo not shown)
The “hERG current change (%, negative = inhibition) at 10uM” value of the first is higher: 26% for the first, -50.5% for the second.

First: O=C(NCC1CCCO1)c1ccc(NC(=O)c2ccc([N+](=O)[O-])cc2)cc1 (stereo not shown)
Second: O=C(NCC1CCCO1)c1ccc(NC(=O)c2cccc([N+](=O)[O-])c2)cc1 (stereo not shown)
The “hERG current change (%, negative = inhibition) at 10uM” value of the first is lower: -2.58% for the first, 3.68% for the second.

First: O=C(NCC1CCCO1)c1cccc(Oc2ccc([N+](=O)[O-])cc2Cl)c1 (stereo not shown)
Second: O=C(NCC1CCCO1)c1ccc(Oc2ccc([N+](=O)[O-])cc2Cl)cc1 (stereo not shown)
The “hERG current change (%, negative = inhibition) at 10uM” value of the first is lower: -72.6% for the first, -41.6% for the second.

Compared with `CC1(C)CC(NC(=O)c2ccc(-c3ccc([N+](=O)[O-])cc3)o2)CC(C)(C)N1`, `CC(=O)c1ccc(-c2ccc(C(=O)NC3CC(C)(C)NC(C)(C)C3)o2)cc1` is lower in “hERG current change (%, negative = inhibition) at 10uM” value: -49% for the first, -122% for the second.

Going from `O=C(NC(=S)NCC1CCCO1)c1ccc([N+](=O)[O-])cc1` (stereo not shown) to `O=C(NCC1CCCO1)c1ccc(Oc2ccc([N+](=O)[O-])cc2)cc1` (stereo not shown), the “hERG current change (%, negative = inhibition) at 10uM” value falls from -16.6% to -60.8%.

Compared with `O=C(NCC1CCCO1)c1cccc(Oc2c(Cl)cccc2[N+](=O)[O-])c1` (stereo not shown), `O=C(NCC1CCCO1)c1cccc(Oc2ccc([N+](=O)[O-])cc2)c1` (stereo not shown) is lower in “hERG current change (%, negative = inhibition) at 10uM” value: -0.562% for the first, -73.7% for the second.

First: Cn1c(SCC(=O)OCc2ccccc2)nnc1-c1ccco1
Second: O=C(NCCS(=O)(=O)N1CCN(c2ccccc2)CC1)c1ccco1
The “hERG current change (%, negative = inhibition) at 10uM” value of the first is higher: 0.0583% for the first, -14.5% for the second.

Going from `CCCCC(=O)NC(c1ccco1)c1c(O)ccc2ccccc12` (stereo not shown) to `CCOc1ccc(NC(c2ccccn2)c2oc(CO)cc(=O)c2O)cc1` (stereo not shown), the “hERG current change (%, negative = inhibition) at 10uM” value rises from -2.6% to 5.43%.

First: O=C1CC2CS(=O)(=O)CC2N1c1ccc(Cl)cc1Cl (stereo not shown)
Second: Cc1cccc(CC(=O)NCCS(=O)(=O)N2CCN(c3cccc(Cl)c3)CC2)c1
The “hERG current change (%, negative = inhibition) at 10uM” value of the first is higher: 5.75% for the first, -20.2% for the second.

Compared with `CCCc1ccc(S(=O)(=O)N/N=C\c2ccc3c(c2)OCO3)cc1`, `CCS(=O)(=O)c1ccc(O)c(NC(=O)COc2ccc(Br)cc2)c1` is lower in “hERG current change (%, negative = inhibition) at 10uM” value: -0.771% for the first, -3.73% for the second.

Compared with `CN(C)CCNc1oc(-c2cccc(Cl)c2)nc1C#N`, `O=C(NCCS(=O)(=O)N1CCN(c2cccc(Cl)c2)CC1)c1cc(=O)c2ccccc2o1` is higher in “hERG current change (%, negative = inhibition) at 10uM” value: -36.2% for the first, 5.36% for the second.

First: C=CCC1(Nc2ccccc2)CC(C)N(C)CC1C.O=C(O)C(=O)O (stereo not shown)
Second: C=CCn1c(SCC(=O)Nc2ccccc2F)nc2ccccc2c1=O
The “hERG current change (%, negative = inhibition) at 10uM” value of the first is lower: -21.1% for the first, 5.56% for the second.

First: Cc1ccc(-n2c(CSc3nc(C)cc(C)n3)nnc2SCC(=O)NCc2ccco2)cc1
Second: COc1ccc(N2CCN(S(=O)(=O)CCNC(=O)c3ccco3)CC2)cc1
The “hERG current change (%, negative = inhibition) at 10uM” value of the first is lower: -38.7% for the first, -9.43% for the second.

Compared with `CCCCn1c(=O)n(C)c(=O)c2c3c(sc21)COC(C)(C)C3`, `CC(C)=CCN1CCN(Cc2cn(C(C)C)c3ccccc23)CC1CCO` (stereo not shown) is higher in “hERG current change (%, negative = inhibition) at 10uM” value: -11.1% for the first, -10.5% for the second.

Compared with `C/C(=N\NC(=O)c1ccc(NS(=O)(=O)c2cccs2)cc1)c1ccccc1`, `CC(=O)Nc1ccc(NC(=O)CC2SC(=O)N(CC(=O)c3ccccc3)C2=O)cc1` (stereo not shown) is lower in “hERG current change (%, negative = inhibition) at 10uM” value: 22.3% for the first, 7.25% for the second.

Going from `O=C(NCC1CCCO1)c1ccc(-c2cccc(C(F)(F)F)c2)o1` (stereo not shown) to `Cc1ccc(C(=O)NCC2CCCO2)o1` (stereo not shown), the “hERG current change (%, negative = inhibition) at 10uM” value rises from -16.2% to 7.49%.

Going from `O=C(NCC1CCCO1)c1cccc(Oc2ccccc2)c1` (stereo not shown) to `O=C(Cc1ccccc1)NCCS(=O)(=O)N1CCN(c2cccc(Cl)c2)CC1`, the “hERG current change (%, negative = inhibition) at 10uM” value falls from -37.5% to -82.8%.

Going from `O=c1cc(CN2CCN(c3cccc(Cl)c3)CC2)c2cc3c(cc2o1)CCCC3` to `O=C(NCCS(=O)(=O)N1CCN(c2cccc(Cl)c2)CC1)C1CCCC1`, the “hERG current change (%, negative = inhibition) at 10uM” value falls from 15.8% to -79%.

First: Cc1ccc(S(=O)(=O)CCC(=O)OCC(=O)N2CC(=O)Nc3ccccc32)cc1
Second: O=C(Cn1c(=O)oc2cc(S(=O)(=O)NCc3ccccc3)ccc21)N1CCCC1
The “hERG current change (%, negative = inhibition) at 10uM” value of the first is lower: -22.1% for the first, 15.2% for the second.

Going from `O=C(NCc1ccco1)NC12CC3CC(CC(C3)C1)C2` to `O=C(NCCS(=O)(=O)N1CCN(c2ccccc2F)CC1)c1ccco1`, the “hERG current change (%, negative = inhibition) at 10uM” value falls from 14.5% to -16.5%.

Going from `O=C(NCCS(=O)(=O)N1CCN(c2ccccc2)CC1)c1ccc(Br)o1` to `O=C(NCCS(=O)(=O)N1CCN(c2ccc(F)cc2)CC1)c1ccc(Br)o1`, the “hERG current change (%, negative = inhibition) at 10uM” value falls from -5.85% to -60.1%.

Compared with `COc1ccc(N2CCN(S(=O)(=O)CCNC(=O)C3CCCCC3)CC2)cc1`, `O=C(NCCS(=O)(=O)N1CCN(c2ccccc2)CC1)C1CC1` is lower in “hERG current change (%, negative = inhibition) at 10uM” value: 5.98% for the first, 3.93% for the second.

Compared with `O=C(Cc1ccc(F)cc1)NCCS(=O)(=O)N1CCN(c2cccc(Cl)c2)CC1`, `O=C(Cc1ccc(F)cc1)NCCS(=O)(=O)N1CCN(c2ccccc2)CC1` is higher in “hERG current change (%, negative = inhibition) at 10uM” value: -16.2% for the first, 5.42% for the second.

First: O=C(NCCS(=O)(=O)N1CCN(c2cccc(Cl)c2)CC1)c1ccco1
Second: O=C(NCCS(=O)(=O)N1CCN(c2ccc(F)cc2)CC1)c1ccco1
The “hERG current change (%, negative = inhibition) at 10uM” value of the first is lower: -73.8% for the first, -62.2% for the second.

First: COc1ccc(N2CCN(S(=O)(=O)CCNC(=O)c3ccc(Br)o3)CC2)cc1
Second: CSc1ccccc1C(=O)NCCS(=O)(=O)N1CCN(c2ccc(F)cc2)CC1
The “hERG current change (%, negative = inhibition) at 10uM” value of the first is higher: 10.6% for the first, -67.6% for the second.

First: O=C1c2ccccc2S(=O)(=O)N1CCOc1ccc(F)cc1
Second: COc1ccccc1-c1oc2ccccc2c1C#CCCCCO
The “hERG current change (%, negative = inhibition) at 10uM” value of the first is lower: -27.6% for the first, 22.6% for the second.

Going from `COCC1CCCCN1C(=O)c1cccc(OC2CCN(S(C)(=O)=O)CC2)c1` (stereo not shown) to `O=C(NCCS(=O)(=O)N1CCN(c2ccccc2)CC1)c1ccccc1F`, the “hERG current change (%, negative = inhibition) at 10uM” value falls from 14.7% to 6.68%.

Compared with `CC(C)Sc1nc2c(cnn2-c2ccc(Cl)cc2)c(=O)[nH]1`, `CCC1Nc2ncnc(N3CCN(c4ccccc4)CC3)c2N(Cc2ccc(Cl)cc2)C1=O.O=C(O)C(F)(F)F` (stereo not shown) is lower in “hERG current change (%, negative = inhibition) at 10uM” value: 26.2% for the first, -17.4% for the second.

Compared with `Cc1nnc(SCC(=O)N2CCCC2)n(N)c1=O`, `CCC1Nc2ncnc(N3CCCCC3)c2N(Cc2ccccc2)C1=O.O=C(O)C(F)(F)F` (stereo not shown) is lower in “hERG current change (%, negative = inhibition) at 10uM” value: 14.1% for the first, -4.8% for the second.

Going from `CCOC(=O)c1cnn(Cc2ccccc2Cl)c1N` to `CCC1Nc2ncnc(N3CCN(c4ccccn4)CC3)c2N(Cc2ccc(Cl)cc2)C1=O.O=C(O)C(F)(F)F` (stereo not shown), the “hERG current change (%, negative = inhibition) at 10uM” value falls from -11% to -73.8%.

Compared with `Cc1ccc(CN2C(=O)C(CC(C)C)Nc3ncnc(N4CCN(c5ccccn5)CC4)c32)cc1.O=C(O)C(F)(F)F` (stereo not shown), `Cc1ccc(CN2C(=O)C(C)Nc3ncnc(N4CCN(c5ccccn5)CC4)c32)cc1.O=C(O)C(F)(F)F` (stereo not shown) is lower in “hERG current change (%, negative = inhibition) at 10uM” value: -43.3% for the first, -56.1% for the second.

For `CC1Nc2ncnc(N3CCN(c4ccccn4)CC3)c2N(Cc2ccccc2)C1=O.O=C(O)C(F)(F)F` (stereo not shown), the “hERG current change (%, negative = inhibition) at 10uM” value was -19.8%.
